The values below come from PubChem BioAssay AID485317 (Broad Institute, 2010).

Among all 290,000 compounds or so, about 11,000 (3.8%) were called active.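 How the source made its calls: active means mean replicate inhibition above about 79%, with every replicate also reaching it (limit read from the data); inconclusive means only one of the two criteria met; inactive means mean below limit and not every replicate reaching it.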 For the sample, actives were picked, then their nearest neighbours and some compounds at random.

A word on the inhibition: it is the drop in the measured response relative to a control, in per cent.

For this assay, the target named is FAD-linked sulfhydryl oxidase ALR (Homo sapiens) (UniProt P55789). The assay is described as follows: ALR-catalysed DTT oxidation blockers – biochemical, H2O2 detection, HRP-luminol luminescence, single point, primary screen (AID 485317). The conditions noted are these: purified ALR, hits give high values, concentration not given here.
Chain of FAD-linked sulfhydryl oxidase ALR (Homo sapiens) (P55789 whole entry, looked up): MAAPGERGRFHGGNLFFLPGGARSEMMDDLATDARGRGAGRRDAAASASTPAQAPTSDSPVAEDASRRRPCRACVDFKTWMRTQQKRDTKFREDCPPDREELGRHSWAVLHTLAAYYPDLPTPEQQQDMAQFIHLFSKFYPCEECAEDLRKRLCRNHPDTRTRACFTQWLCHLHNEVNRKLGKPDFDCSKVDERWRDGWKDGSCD
Regarding `CCCCNC(=O)C(=O)c1ccccc1NC(C)=O`, the inhibition was -1.84% (inactive).

Consider `O=C(c1ccc(S(=O)(=O)NCc2ccco2)cc1)N1CCN(c2ccccc2)CC1`, for which the inhibition is 33.8% (inactive).

For the molecule `COc1ccc(NC(=O)/C(C#N)=C\c2cc(OC)c(OCc3ccc(C(=O)O)cc3)cc2Br)cc1`, the inhibition is 98% (active).

On to `Cc1ccc(N2CCN(c3ccc(C)cc3)C2c2ccccn2)cc1`, for which the inhibition was 86.9% (active).

As for `Cc1ccsc1/C=C1\SC(N2CCOCC2)=NC1=O`, the inhibition is -15.8% (inactive).

In the case of `CCc1ccc(CN(C)C(=O)CCc2nnc(-c3ccc(-c4ccccc4)cc3)o2)nc1`, the inhibition is -6.23% (inactive).

`COc1cc(NC(=O)COC(=O)c2cc(S(=O)(=O)N3CCOCC3)ccc2F)cc(OC)c1`: the inhibition is -2.6% (inactive).

On to `Cn1cncc1C#Cc1c(-c2ccsc2)sc2ccccc12`, for which the inhibition was 1.87% (inactive).

With `COC(=O)NNC1=CC(=O)CC(C)(C)C1`, the inhibition is 5.45% (inactive).

Consider `CCCSc1ccc([C@H]2N[C@@](Cc3ccccc3)(C(=O)OC)[C@H]3C(=O)N(C)C(=O)[C@@H]23)cc1`, for which the inhibition was 4.44% (inactive).

In the case of `CCOC(=O)c1cnc2nc(SCc3ccccc3Cl)[nH]n2c1=O`, the inhibition is 32.6% (inactive).

Consider `Cn1c(CNC(=O)c2ccccc2F)nnc1SCc1ccc(F)cc1`, for which the inhibition was -2.09% (inactive).

In the case of `CC(=O)Nc1ccc(NS(=O)(=O)c2ccc3c(c2)NC(=O)CC(=O)N3)cc1`, the inhibition was -6.71% (inactive).

Turning to `CC(=O)C1=C(O)C(=O)N(c2cccnc2)C1c1ccc([N+](=O)[O-])cc1` (configuration not stated), the inhibition was 36.6% (inactive).

In the case of `COc1ccccc1CSc1ncc(-c2ccc([N+](=O)[O-])cc2)[nH]1`, the inhibition was -12.3% (inactive).

`COc1ccc(/C=N/Nc2nc3ccccc3o2)cc1OC`: the inhibition is -12.6% (inactive).

For `Oc1ccc(-c2[nH]ncc2-c2nc3ccccc3s2)c(O)c1`, the inhibition was 83.3% (active).

Turning to `O=[N+]([O-])c1ccc(O)c(/C=N/Nc2ccccc2[N+](=O)[O-])c1`, the inhibition is -10.4% (inactive).

Consider `CCOc1ccc(C(=O)NCC(=O)N2CCN(c3ccc(C(F)(F)F)cn3)CC2)cc1`, for which the inhibition was 1.77% (inactive).

For the molecule `CN(C)S(=O)(=O)c1ccc(C(=O)NCC2(N3CCOCC3)CCCCC2)cc1`, the inhibition is -19.4% (inactive).

For `C[C@H](NC(=O)c1[nH]cnc1C(=O)Nc1nccs1)c1ccccc1`, the inhibition was -11.7% (inactive).

In the case of `O=C(c1n[nH]c2c1CCC2)N1CCCC(Nc2cccc(F)c2)C1` (configuration not stated), the inhibition is 99.1% (active).

For `CC(=O)NC(CC(=O)Nc1ccc(S(=O)(=O)N2CCOCC2)cc1)c1ccccc1` (configuration not stated), the inhibition is -5.33% (inactive).

Take `CCOC(=O)c1c(NC(=S)Nc2ccccc2C)sc2c1CCC2`: the inhibition was -0.578% (inactive).

In the case of `COc1cccc(NC(=O)CC(c2ccc(OC(C)C)cc2)c2ccccc2OC)c1` (configuration not stated), the inhibition is 1.22% (inactive).

For `CO/N=C(\C(=O)N[C@@H]1C(=O)N2C(C(=O)O)=C(COC(C)=O)CS[C@H]12)c1csc(N)n1` (stereo in doubt), the inhibition is -8.83% (inactive).

Consider `O=C1OC[C@@H]2CCCN2C(=O)[C@H](CC(=O)N(CCO)Cc2ccccc2)C/C=C\CC[C@@H]1Cc1ccc(F)cc1`, for which the inhibition is -10.6% (inactive).

With `COc1ccc(-c2nc(CS(=O)CC(=O)N3CCc4ccccc4C3)c(C)o2)cc1` (configuration not stated), the inhibition was 99% (active).

Consider `Cc1ccc(F)cc1S(=O)(=O)Nc1cccc(C(=O)N2CCCC(C(N)=O)C2)c1` (configuration not stated), for which the inhibition was -5.56% (inactive).

As to `COc1cccc(NC(=O)COc2cccnc2[N+](=O)[O-])c1`, the inhibition was -5.23% (inactive).

Regarding `CCC(=O)N1CCN=C1SCc1ccc(F)cc1`, the inhibition is 98.7% (active).

Take `O=C(NCc1ccco1)/C(=C/c1cccc([N+](=O)[O-])c1)NC(=O)c1ccco1`: the inhibition was 69.6% (inactive).

With `CN(CC(=O)NCCc1ccc(S(N)(=O)=O)cc1)CC(=O)Nc1ccc(F)c(F)c1F`, the inhibition is -4.6% (inactive).

Take `O=[N+]([O-])c1ccc(N2CCN(CC(O)COc3ccccc3)CC2)cc1` (configuration not stated): the inhibition was 6.12% (inactive).

In the case of `CCCCCCSc1ccc([C@@H]2[C@H]3C(=O)N(CC)C(=O)[C@H]3[C@]3(C(=O)OC)CCCCN23)cc1`, the inhibition is 3.32% (inactive).

With `COc1cc(C(C)=O)ccc1OC(C)C(=O)Nc1ccc(S(=O)(=O)N2CCCC2)cc1` (configuration not stated), the inhibition is -9.52% (inactive).

`Cc1ccc(/C=N/NC(=O)CSc2ccccn2)o1`: the inhibition is 3.05% (inactive).

With `CNC(C)C#Cc1ccc2sc3cc(OC)c(OC)cc3c(=O)c2c1` (configuration not stated), the inhibition was -24.4% (inactive).

Turning to `O=C(O)c1cccc(NC(=S)N/N=C/c2c[nH]c3ccccc23)c1`, the inhibition is 98.2% (active).

Turning to `N/C(Cc1ccc([N+](=O)[O-])cc1)=N\OC(=O)COc1ccc2ccccc2c1`, the inhibition was -17.6% (inactive).

With `Cc1cccc(N2CCN(c3ccc(NC(=O)/C=C\C(=O)O)cc3)CC2)c1`, the inhibition was 99% (active).

In the case of `CCCn1c(=S)[nH]c2ccc(C(F)(F)F)cc21`, the inhibition is 96.9% (active).

As for `CCOc1ccc(CCNC(=O)COC(=O)C2CCN(c3ccc(C(F)(F)F)cn3)CC2)cc1OCC`, the inhibition is 0.148% (inactive).

`Cc1ccc(CC(=O)N(C)CC(=O)N(CC(C)C)c2c(N)n(CC(C)C)c(=O)[nH]c2=O)cc1C`: the inhibition is -5.01% (inactive).

In the case of `NCCCCCC(=O)N/N=C/c1ccc2nccnc2c1`, the inhibition is 0.997% (inactive).

Regarding `CCCCOc1ccc(CSC(=N)N)cc1[N+](=O)[O-]`, the inhibition was 99.9% (active).

As for `O=S(=O)(c1ccc(SCc2ccccc2)nc1)N1CCCCCC1`, the inhibition is -0.984% (inactive).

`CC1CC(C)(C)NC(=S)N1CCC(=O)N1CCN(Cc2ccccc2)CC1` (configuration not stated): the inhibition is -28.3% (inactive).

As for `COc1ccc(C2NC(=O)c3ccccc3N2)cc1` (configuration not stated), the inhibition was 0.0966% (inactive).

Consider `C=CCN(CC=C)CCOc1ccccc1[N+](=O)[O-]`, for which the inhibition is -15.8% (inactive).

With `Nc1nonc1-n1nnc(C(=O)N/N=C/c2ccccc2O)c1CN1CCCC1`, the inhibition was -0.481% (inactive).

As to `Cc1ccc(-c2cc(C(=O)N3CCc4ccccc4C3)no2)cc1`, the inhibition was -5.44% (inactive).

On to `COc1ccc(-c2csc3ncnc(N4CCN(S(=O)(=O)c5cccc(F)c5)CC4)c23)cc1`, for which the inhibition was 0.272% (inactive).

In the case of `O=C1C=C(c2ccnc3cc(Cl)ccc23)C[C@@H](c2ccc3c(c2)OCO3)C1`, the inhibition is -0.313% (inactive).

Take `CCOC(=O)c1sc(NC(=O)C2CSC3(C)CCC(=O)N23)nc1C` (configuration not stated): the inhibition was -0.227% (inactive).

Consider `CN1CCN(c2nc(Nc3ccc(O)cc3)nc3ccccc23)CC1`, for which the inhibition was 98.9% (active).

As for `COC(=O)c1ccc(-c2c(-c3ccccc3)ncc3cc(OC)c(OC)cc23)cc1`, the inhibition was 1.43% (inactive).
